According to the supplement of paper PMC8728848:
Shown is part of a subset that was picked to be rich in the strongest signals.

Tests used:
Assay in all cases: glycan array binding signal (z-score within array); higher = stronger binding
Conditions in all cases: glycan notation: IUPAC condensed, linker removed
[1] = biological target: Fuc(a1-2)Gal
Summary of the method: (§1)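 The binding signal is a Z-score computed within each array. Data were drawn from 3228 arrays in the Consortium for Functional Glycomics database, restricted to those with a known protein sequence. Scores were averaged over arrays of the same protein sequence at different concentrations or buffers, and over linkers, and negative values can be taken as non-binding.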

[2] = biological target: Fuc(a1-2)Gal(b1-3)GlcNAc
Summary of the method: as §1

[3] = biological target: Fuc(a1-2)Gal(b1-4)[Fuc(a1-3)]GlcNAc
Summary of the method: as §1

[4] = biological target: Fuc(a1-3)[Gal(b1-4)]GlcNAc
Summary of the method: as §1

[5] = biological target: Fuc(a1-3)[Gal3S(b1-4)]Glc6S
Summary of the method: as §1

[6] = biological target: Fuc(a1-3)[Gal3S(b1-4)]GlcNAc6S
Summary of the method: as §1

[7] = biological target: Fuc(b1-3)GlcNAc
Summary of the method: as §1

[8] = biological target: Gal(b1-3)Gal
Summary of the method: as §1

[9] = biological target: Gal(b1-4)GlcNAc(b1-6)GalNAc
Summary of the method: as §1

[10] = biological target: Gal3S(b1-4)GlcNAc
Summary of the method: as §1

[11] = biological target: Gal3S6S(b1-4)GlcNAc6S
Summary of the method: as §1

[12] = biological target: Gal4S(b1-4)GlcNAc
Summary of the method: as §1

[13] = biological target: Gal6S(b1-4)Glc6S
Summary of the method: as §1

[14] = biological target: GlcNAc(b1-3)Gal(b1-3)GalNAc
Summary of the method: as §1

[15] = biological target: Man(a1-3)[Man(a1-6)]Man
Summary of the method: as §1

[16] = biological target: Neu5Ac9Ac(a2-6)Gal(b1-4)GlcNAc
Summary of the method: as §1

[17] = biological target: Fuc(a1-2)[Gal(a1-3)]Gal(b1-4)GlcNAc
Summary of the method: as §1

[18] = biological target: Fuc(a1-2)[Gal(a1-3)]Gal(b1-4)[Fuc(a1-3)]GlcNAc
Summary of the method: as §1

[19] = biological target: Gal(a1-4)Gal(b1-4)GalNAc
Summary of the method: as §1

[20] = biological target: Gal(b1-2)Gal
Summary of the method: as §1

[21] = biological target: Gal(b1-3)GalNAc(b1-3)Gal(a1-4)Gal(b1-4)Glc
Summary of the method: as §1

[22] = biological target: Gal(b1-4)Glc6S
Summary of the method: as §1

[23] = biological target: GlcNAc(a1-3)Gal(b1-4)GlcNAc
Summary of the method: as §1

[24] = biological target: GlcNAc(b1-2)Gal(b1-3)GlcNAc
Summary of the method: as §1

[25] = biological target: GlcNAc(b1-3)[GlcNAc(b1-6)]GlcNAc
Summary of the method: as §1

[26] = biological target: GlcNAc(b1-4)Gal(b1-4)GlcNAc
Summary of the method: as §1

[27] = biological target: GlcNAc(b1-4)GlcNAc(b1-4)GlcNAc(b1-4)GlcNAc(b1-4)GlcNAc
Summary of the method: as §1

[28] = biological target: Man(a1-3)[Man(a1-6)]Man(a1-6)[Man(a1-3)]Man(b1-4)GlcNAc(b1-4)GlcNAc
Summary of the method: as §1

[29] = biological target: Neu5Ac(a2-3)Gal(b1-3)GalNAc(b1-3)Gal(a1-4)Gal(b1-4)Glc
Summary of the method: as §1

[30] = biological target: Neu5Ac(a2-3)Gal(b1-3)GlcNAc
Summary of the method: as §1

[31] = biological target: Neu5Ac(a2-3)Gal6S(b1-4)[Fuc(a1-3)]GlcNAc
Summary of the method: as §1

[32] = biological target: Neu5Ac(a2-6)GalNAc
Summary of the method: as §1

[33] = biological target: Neu5Gc(a2-3)Gal(b1-3)[Fuc(a1-4)]GlcNAc
Summary of the method: as §1

[34] = biological target: Neu5Ac(a2-3)Gal(b1-4)[Fuc(a1-3)]GlcNAc(b1-6)[Neu5Ac(a2-3)Gal(b1-3)]GalNAc
Summary of the method: as §1

[35] = biological target: Neu5Ac(a2-3)Gal(b1-4)[Fuc(a1-3)]GlcNAc6S
Summary of the method: as §1

[36] = biological target: Neu5Ac(a2-3)[GalNAc(b1-4)]Gal(b1-4)Glc
Summary of the method: as §1

[37] = biological target: Neu5Ac(a2-6)Gal(b1-4)GlcNAc(b1-2)Man(a1-6)Man(b1-4)GlcNAc(b1-4)GlcNAc
Summary of the method: as §1

[38] = biological target: Neu5Ac(a2-6)Gal(b1-4)GlcNAc(b1-2)Man(a1-6)[Man(a1-3)]Man(b1-4)GlcNAc(b1-4)GlcNAc
Summary of the method: as §1

[39] = biological target: Neu5Ac(a2-8)Neu5Ac(a2-3)Gal(b1-4)Glc
Summary of the method: as §1

[40] = biological target: Neu5Ac(a2-8)Neu5Ac(a2-8)Neu5Ac(a2-3)Gal(b1-4)Glc
Summary of the method: as §1

[41] = biological target: Neu5Gc(a2-3)Gal(b1-4)Glc
Summary of the method: as §1

B1: Fap1 (Streptococcus parasanguis) (protein)
chain: KATSKGTEEKQDSVRENLDKMISEAEVLNDMAARKLITLDAEQQLELMKSLVATQSQLEATKNLIGDPNATVADLQIAYTTLGNNTQALGNELIKLNPNGQIYAVLNNTEASRAATLRSTTTGTKTTFTISDFSNGGTQYYWAGGNANNLKNPISSISAVYDSATGKISWTVEYDPTTILKSPALKTLKTYTGIYIDTSSDSKLSTPTNVLIDGAATNPVTNFYGNGSKGIEYVSKGTTKGVTKHTITFDTAFSGRANDLADLEIKMLAATTLSDPHFYEDGSKGNYGRYNGQTAPYVIANDSGTAIGGYQVSGVNADSIPSDTT
- glycan array binding signal (z-score) [1]: 1.54
- glycan array binding signal (z-score) [2]: 0.203
- glycan array binding signal (z-score) [3]: 0.342
- glycan array binding signal (z-score) [4]: 0.377
- glycan array binding signal (z-score) [5]: 0.012
- glycan array binding signal (z-score) [6]: 2.23
- glycan array binding signal (z-score) [7]: 0.144
- glycan array binding signal (z-score) [8]: -0.318
- glycan array binding signal (z-score) [9]: 0.546
- glycan array binding signal (z-score) [10]: -0.22
- glycan array binding signal (z-score) [11]: 1.8
- glycan array binding signal (z-score) [12]: 1.82
- glycan array binding signal (z-score) [13]: -0.521
- glycan array binding signal (z-score) [14]: 2.08
- glycan array binding signal (z-score) [15]: 0.624
- glycan array binding signal (z-score) [16]: 0.638

B2: CVNH3T (Magnaporthe grisea) (protein)
chain: GSHIGPYGNYAGNFSGSSRDICLDGARLRAECRRGDGGYSTSVIDLNRYLSNDNGHFRWVSGGGGGGGTATVTVQQGDTLRDIGRRFDCDFHEIARRNNIQNEDLIYPGQVLQVPTKGGSGGGAGNFWDSARDVRLVDGGKVLEAELRYSGGWNRSRIYLDEHIGNRNGELIHC
- glycan array binding signal (z-score) [1]: -0.223
- glycan array binding signal (z-score) [17]: -0.23
- glycan array binding signal (z-score) [18]: -0.226
- glycan array binding signal (z-score) [19]: 5.47
- glycan array binding signal (z-score) [20]: -0.185
- glycan array binding signal (z-score) [21]: 6.38
- glycan array binding signal (z-score) [22]: -0.229
- glycan array binding signal (z-score) [23]: -0.239
- glycan array binding signal (z-score) [24]: -0.233
- glycan array binding signal (z-score) [25]: -0.222
- glycan array binding signal (z-score) [26]: -0.22
- glycan array binding signal (z-score) [27]: 5.39
- glycan array binding signal (z-score) [28]: -0.23
- glycan array binding signal (z-score) [29]: 6.23
- glycan array binding signal (z-score) [30]: -0.152
- glycan array binding signal (z-score) [31]: -0.226
- glycan array binding signal (z-score) [32]: -0.209
- glycan array binding signal (z-score) [33]: -0.175

B3: Spy0252 (Streptococcus pyogenes), Q9A1I9_STRP1 (protein)
chain: MNMKKLASLAMLGASVLGLAACGGKSQKEAGASKSDTAKTEITWWAFPVFTQEKAEDGVGTYEKKLIAAFEKANPEIKVKLETIDFTSGPEKITTAIEAGTAPDVLFDAPGRIIQYGKNGKLADLNDLFTEEFTKDVNNDKLIQASKAGDTAYMYPISSAPFYMALNKKMLKDAGVLDLVKEGWTTDDFEKVLKALKDKGYNPGSFFANGQGGDQGPRAFFANLYSSHITDDKVTKYTTDDANSIKAMTKISNWIKDGLMMNGSQYDGSADIQNFANGQTSFTILWAPAQPGIQAKLLEASKVDYLEIPFPSDDGKPELEYLVNGFAVFNNKDEQKVAASKTFIQFIADDKEWGPKNVVRTGAFPVRTSYGDLYKDKRMEKIAEWTKFYSPYYNTIDGFAEMRTLWFPMVQAVSNGDEKPEDALKAFTEKANKTIKKTQ
- glycan array binding signal (z-score) [34]: -0.157
- glycan array binding signal (z-score) [35]: -0.278
- glycan array binding signal (z-score) [36]: -0.266
- glycan array binding signal (z-score) [37]: -0.277
- glycan array binding signal (z-score) [38]: -0.26
- glycan array binding signal (z-score) [39]: 7.23
- glycan array binding signal (z-score) [40]: 7.09
- glycan array binding signal (z-score) [16]: -0.248
- glycan array binding signal (z-score) [41]: 5.2
